Results reported in PubChem BioAssay (NCI).
About 79,000 compounds went through this panel and 15% of them were active in at least one assay; those are over-represented in the sample as a whole. Unmarked numbers belong to inactive results. Calls of active or inactive are those of the source. Cut-off read from the data, not from the text of the source: active = growth inhibition above about 70%; inactive = the rest. Where a SMILES comes first, the peptide text is derived from it. [ ]: non-standard residue; d: D form. ξ: configuration not given here. ξD = NC(CC(=O)O)C(=O)O

Tests used:
[1] = NCI Yeast Anticancer Drug Screen. Data for the rad50 strain (AID 155);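 note: 0% = growth of vehicle-only cultures of the same strain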; conditions: S. cerevisiae rad50 strain growth inhibition, active compounds read high
Method in brief: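 Readout: growth inhibition relative to vehicle-treated cultures. Compound exposure was carried out in a genetically defined yeast strain deficient in DNA damage repair.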

[2] = NCI Yeast Anticancer Drug Screen. Data for the mec2-1 strain (AID 157); conditions: S. cerevisiae mec2-1 strain, active compounds read high
Method in brief: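 Cells of the genetically defined mec2-1 yeast strain are incubated with test compound. Inhibition of growth is calculated against vehicle-treated controls.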

[3] = NCI Yeast Anticancer Drug Screen. Data for the sgs1 mgt1 strain (AID 161);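 note: 0% = growth of cultures given vehicle only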; conditions: S. cerevisiae sgs1 mgt1 strain, active compounds read high
Method in brief: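 Genetically altered yeast, compound exposure, growth inhibition relative to vehicle.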

[4] = NCI Yeast Anticancer Drug Screen. Data for the cln2 rad14 strain (AID 165);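 note: 0% = growth equal to vehicle treated cultures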; conditions: S. cerevisiae cln2 rad14 strain, active compounds read high
Method in brief: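 The screen exposed genetically defined yeast (cln2 rad14) to test compounds and scored growth inhibition relative to vehicle-treated controls.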

[5] = NCI Yeast Anticancer Drug Screen. Data for the bub3 strain (AID 167); conditions: S. cerevisiae bub3 mutant strain, active compounds read high
Method in brief: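 Readout: yeast growth inhibition, expressed relative to vehicle-only wells. The test organism is a mutant strain from a panel with lesions in DNA repair or checkpoint genes.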

[6] = NCI Yeast Anticancer Drug Screen. Data for the mlh1 rad18 strain (AID 175); conditions: S. cerevisiae mlh1 rad18 strain growth inhibition, active compounds read high
Method in brief: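 Compound-treated yeast growth, normalised to vehicle controls. Strain bears defined DNA repair mutations.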

[7] = at 5.0 µM (retest, dose inferred, filed as 0.5)
[8] = at 50.0 µM (retest, dose inferred, filed as 5.0)

Compound | growth inhibition [1, 7] | growth inhibition [1, 8] | growth inhibition ([1]; at 50.0 µM) | growth inhibition [2, 7] | growth inhibition [2, 8] | growth inhibition ([2]; at 50.0 µM) | growth inhibition [3, 7] | growth inhibition [3, 8] | growth inhibition ([3]; at 50.0 µM) | growth inhibition [4, 7] | growth inhibition [4, 8] | growth inhibition ([4]; at 50.0 µM) | growth inhibition [5, 7] | growth inhibition [5, 8] | growth inhibition ([5]; at 50.0 µM) | growth inhibition [6, 7] | growth inhibition [6, 8] | growth inhibition ([6]; at 50.0 µM)
NC(=S)N/N=C\c1nccc2c(C(F)(F)F)cccc12 | -4% | 96% (active) | 89% (active) | 2% | 96% (active) | 91.4% (active) | 6% | 96% (active) | 90.5% (active) | -10% | 94% (active) | 88.2% (active) | -5% | 95% (active) | 89.7% (active) | 7% | 95% (active) | 89.2% (active)
CC(C)(C)CC(C)(C)c1ccc(OCCOCCSC(=N)N)cc1 | 5% | 99% (active) | 46.4% | -3% | 100% (active) | 47% | 23% | 99% (active) | 40.1% | 13% | 99% (active) | 99.2% (active) | 5% | 99% (active) | 99.5% (active) | 24% | 98% (active) | 97.6% (active)
CC(C)Nc1ccc(Nc2ccc(NC(C)C)cc2)cc1 | 0% | 81% (active) | 65.7% | -21% | 74% (active) | 97% (active) | -1% | 59% | 48% | -10% | 73% (active) | 92.9% (active) | -7% | 80% (active) | 92.5% (active) | -15% | 51% | 92.3% (active)
CCN(CC)CCNc1ccc([N+](=O)[O-])c2sc3ccccc3c(=O)c12 | 46% | 95% (active) | 86.2% (active) | 13% | 85% (active) | 90.7% (active) | 19% | 84% (active) | 41.2% | 12% | 60% | 20.5% | 27% | 98% (active) | 17.7% | 33% | 88% (active) | 90.3% (active)
CN1CCC(CN2c3ccccc3Sc3ccccc32)C1 (stereo not given) | 2% | 16% | 38.5% | 2% | -27% | -22.9% | -8% | 11% | 21.1% | -17% | -1% | 51.2% | 26% | 6% | 19.4% | 11% | 16% | 32.2%
O=C(C[P+](c1ccccc1)(c1ccccc1)c1ccccc1)c1ccccc1 | 0% | 10% | 11.8% | 9% | 14% | 23.4% | -7% | 11% | 22.1% | 18% | 12% | 8% | 2% | 8% | 16.6% | 5% | -46% | 34.6%
Cc1ccc(/C=C2\CNC/C(=C\c3ccc(C)cc3)C2=O)cc1 | 68% | 96% (active) | 86% (active) | 54% | 98% (active) | 86.4% (active) | 76% (active) | 98% (active) | 90.5% (active) | 55% | 91% (active) | 77.2% (active) | 75% (active) | 97% (active) | 87.2% (active) | 78% (active) | 97% (active) | 83.8% (active)
CCOc1ccc(C(C[N+](=O)[O-])Sc2ccccc2N)cc1 (stereo not given) | 36% | 47% | 73.5% (active) | 36% | 46% | 92.1% (active) | 42% | 57% | 92.7% (active) | 29% | 29% | 83.9% (active) | 32% | 72% (active) | 91.7% (active) | 45% | 59% | 87% (active)
O=C1C(=O)c2cccnc2-c2ncccc21 | 93% (active) | 98% (active) | 90.8% (active) | 95% (active) | 98% (active) | 93.6% (active) | 95% (active) | 99% (active) | 93.2% (active) | 73% (active) | 96% (active) | 91% (active) | 96% (active) | 98% (active) | 92.2% (active) | 94% (active) | 98% (active) | 91.5% (active)
CC[n+]1ccc(Nc2ccc(NC(=O)c3ccc(Nc4cc[n+](CC)c5ccc([N+](=O)[O-])cc45)cc3)cc2)cc1 | 84% (active) | 97% (active) | 99% (active) | 14% | 97% (active) | 99% (active) | 84% (active) | 98% (active) | 99.5% (active) | 72% (active) | 96% (active) | 97% (active) | 72% (active) | 97% (active) | 99.1% (active) | 82% (active) | 97% (active) | 97.8% (active)
CCCCCC[C@@H](O)C/C=C\CCCCCCCC(=O)OCCOC | -4% | 2% | 24.9% | -3% | 26% | 5.4% | -6% | 24% | 4.2% | 2% | -4% | 77.2% (active) | -5% | 86% (active) | 12.6% | 0% | 13% | 34.1%
CCOC(=O)c1c(C)[nH]c2ccc(O)cc12 | 6% | 15% | 98.3% (active) | 1% | -3% | 96% (active) | -13% | 20% | 97% (active) | -12% | -10% | 94.3% (active) | -24% | 5% | 97.3% (active) | -6% | 50% | 96.9% (active)
CC1=C(C2=C(C)C(=O)C(=O)c3cc(C)ccc32)c2ccc(C)cc2C(=O)C1=O | 89% (active) | 98% (active) | 86.7% (active) | 95% (active) | 99% (active) | 91.5% (active) | 98% (active) | 99% (active) | 91.8% (active) | 71% (active) | 98% (active) | 89.8% (active) | 98% (active) | 99% (active) | 90.9% (active) | 97% (active) | 99% (active) | 91% (active)
NCC(=O)NC(CC(=O)O)C(=O)O (stereo not given) (H-Gly-[ξD]-OH) | -1% | 10% | 12.7% | -6% | -12% | 9.15% | -10% | 20% | 13.2% | -2% | 14% | 1.05% | 9% | 9% | 8.05% | 8% | 16% | 32.2%
CC1(C)N=c2cc3c(cc2N1c1ccc(Cl)cc1)=Nc1ccccc1N3c1ccc(Cl)cc1 | 17% | -4% | 96.1% (active) | 7% | -4% | 94.2% (active) | 16% | 1% | 97.1% (active) | 10% | -4% | 95.2% (active) | 7% | 1% | 94% (active) | 35% | -5% | 96.3% (active)
COc1ccc2nc3c4c(nccc4c2c1)-c1ncccc1C3=O | 93% (active) | 97% (active) | 89.2% (active) | 31% | 98% (active) | 87.5% (active) | 43% | 97% (active) | 90.8% (active) | 61% | 97% (active) | 90.6% (active) | 58% | 96% (active) | 89.5% (active) | 93% (active) | 97% (active) | -43%
CCc1cccc(CC)c1N1C(=O)C=CC1=O | 45% | 78% (active) | 92.7% (active) | 45% | 89% (active) | 94.2% (active) | 99% (active) | 100% (active) | 94% (active) | 88% (active) | 99% (active) | 92.1% (active) | 100% (active) | 100% (active) | 92.6% (active) | 38% | 87% (active) | 93.3% (active)
CC1OC(OC2C(OC3CCC4(C)C(CCC5(C)C4CC=C4C6CC(C)(C)CCC6(C(=O)O)CCC45C)C3(C)CO)OCC(O)C2O)C(O)C(O)C1O (stereo not given) | 94% (active) | 99% (active) | 89.5% (active) | 87% (active) | 100% (active) | 89.8% (active) | 95% (active) | 99% (active) | 90.3% (active) | 89% (active) | 98% (active) | 88.5% (active) | 97% (active) | 99% (active) | 87.7% (active) | 93% (active) | 98% (active) | 88.2% (active)
S=C1NC2=C(COc3ccccc32)C(c2ccc(Cl)cc2)N1 (stereo not given) | 59% | 97% (active) | 89.6% (active) | 70% (active) | 98% (active) | 92.5% (active) | 85% (active) | 98% (active) | 92.5% (active) | 69% | 97% (active) | 90.5% (active) | 92% (active) | 98% (active) | 90.8% (active) | 86% (active) | 97% (active) | 83.1% (active)
O=C(c1ccc(O)c(Br)c1)c1ccc(O)c(Br)c1 | 43% | 99% (active) | 28.7% | 76% (active) | 99% (active) | 76% (active) | 44% | 99% (active) | 64.4% | 83% (active) | 99% (active) | 43.5% | 83% (active) | 99% (active) | 82.7% (active) | 76% (active) | 99% (active) | 88% (active)
